Reference: PubChem BioAssay AID431 (Sanford-Burnham Center for Chemical Genomics, 2006)
Hit rate of the full screen: of about 63,000 compounds, about 1,100 (1.7%) were called active.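 The calls were made as follows: active = compounds whose percent cytotoxicity in the single-dose primary screen, scaled between solvent and toxic-drug controls, exceeds 50; inactive = the rest.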 This excerpt belongs to a sample that is enriched for actives. Entries with a potency or affinity are not part of this list.

Test: viability loss of HPDE-C7K cells – cell-based, fluorescence, HTS, primary screen (AID 431);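 also: 0% = DMSO solvent wells and 100% = doxorubicin-treated wells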
Conditions: HPDE-C7K KRASV12 cells, Alamar Blue viability, 48 h; at 10 µM; stronger effect = higher value

SMILES	cytotoxicity
Fc1ccccc1CSc1nc2ncccc2[nH]1	-2.9% (inactive)
Cc1ccc2[nH]c(=O)c(CN(CCc3ccccc3)C(c3nnnn3Cc3ccco3)C(C)C)cc2c1 (stereo not given)	60.2% (active)
CCCC(=O)n1nc(-c2ccco2)nc1SCc1ccccc1	2.3% (inactive)
Nc1nncn1C(=O)CCc1ccccc1	4% (inactive)
Cc1ccc2oc(-c3ccc(NC(=O)c4cccnc4)cc3)nc2c1	56.9% (active)
CCOC(=O)C1=C(c2ccccc2)NC(SCC(=O)Nc2ccccc2C)=C(C#N)C1c1ccco1 (stereo not given)	39% (inactive)
O=C(Cn1c(=O)n2ncnc2c2c3c(sc21)CCCC3)c1ccccc1	-20.6% (inactive)
CCOC(=O)N1CCN(C(=O)C2COc3ccccc3O2)CC1 (stereo not given)	11.8% (inactive)
COc1cccc(C2=CC(c3ccc(OC)c(OC)c3OC)n3nnnc3N2)c1 (stereo not given)	-4.5% (inactive)
Cn1c(C(=O)NCCc2c[nH]c3ccccc23)cc2sccc21	6.9% (inactive)
CN1C(=O)CC(N2CCN(C(c3ccccc3)c3ccccc3)CC2)C1=O (stereo not given)	-16.6% (inactive)
CCCCN(CC)S(=O)(=O)c1ccc(C(=O)Nc2nnc(-c3cccs3)o2)cc1	52.7% (active)
NC(=O)CSc1nnc(CNc2ccc(F)cc2)n1CC1CCCO1 (stereo not given)	-7.7% (inactive)
COc1ccc(-c2cc(C(F)(F)F)nc(SCC(=O)N3CC(C)OC(C)C3)n2)cc1OC (stereo not given)	-1.3% (inactive)
Cn1c(N2CCN(c3ccccn3)CC2)nc2c1c(=O)n(Cc1ccccc1Cl)c(=O)n2C	3.4% (inactive)
COc1ccc(C(=O)N2CCc3cc(OC)c(OC)cc3C2)cc1OC	-3.5% (inactive)
O=C(CC(NS(=O)(=O)c1ccc(Cl)cc1)c1ccco1)NCc1cccnc1 (stereo not given)	-10.2% (inactive)
C=CCn1c(COc2cccc3ccc(C)nc23)nnc1SCC(=O)OC	6.8% (inactive)
CCOC(=O)c1ccc(NC(=O)CN2CCc3ccccc3C2)cc1	53.1% (active)
CCOC(=O)c1cccc(NC(=O)CN(C)S(=O)(=O)c2cnc[nH]2)c1	-9.7% (inactive)
Cc1ccc(S(=O)(=O)NC2CCOC(C)(C)C2)cc1 (stereo not given)	-15.4% (inactive)
Cc1nnc(NC(=O)c2cc3n(n2)C(C(F)(F)F)CC(C2CC2)N3)s1 (stereo not given)	-34.9% (inactive)
Cc1ccc(Cl)cc1N(CC(=O)NC1CCCCC1)S(C)(=O)=O	-5.9% (inactive)
c1ccc(-c2oc3ncnc(NCCN4CCOCC4)c3c2-c2ccccc2)cc1	42% (inactive)
O=C(Nc1ccc(F)cc1)N1CCN(C/C=C/c2ccccc2)CC1	25.8% (inactive)

SMILES	cytotoxicity
CCCCCCc1cc2cc(-c3nnc(-c4ccccc4O)o3)c(=O)oc2cc1O	55.8% (active)
CCOc1ccccc1Oc1coc2cc(O)ccc2c1=O	-11.5% (inactive)
COc1ccc(C(=O)Nc2nc(-c3cccs3)cs2)cc1	38% (inactive)
Cn1cc(Cl)c(C(=O)Nc2cccc(Cl)c2Cl)n1	-18.7% (inactive)
CNC(=O)C1CCC(=O)N1Cc1ccc(C)cc1 (stereo not given)	-0.7% (inactive)
O=C(NCCCN1CCCCCC1)c1ccc2c(c1)NC(=O)C(N1CCOCC1)S2 (stereo not given)	-17.2% (inactive)
CCOc1ccc(C(=O)Nc2c3c(nn2-c2cccc(C)c2C)CS(=O)C3)cc1 (stereo not given)	-6.5% (inactive)
CN(C)c1ccc(-c2nn3c(-c4ccncc4)nnc3s2)cc1	-7.6% (inactive)
COc1ccc(OCc2nn3c(-c4ccccn4)nnc3s2)cc1	4% (inactive)
N#CC(C(=O)NC1CCCCC1)c1nc2ccccc2nc1N1CCCCC1 (stereo not given)	-0.2% (inactive)
O=C(O)c1[nH]c2ccc(Cl)cc2c1CC(=O)N1CCN(c2ccccc2)CC1	8% (inactive)
CCn1cc(C(=O)NCc2ccccc2OC)c(=O)c2ccc(C)nc21	-1.4% (inactive)
CCOC(=O)c1ccc(N2C(=O)C(C)=C(C)C2=O)cc1	35.6% (inactive)
Cc1cc(NCCN2CCOCC2)n2c(nc3ccccc32)c1C#N	11.6% (inactive)
CSc1nnc(Cn2c(=O)sc3ccccc32)n1C	6.8% (inactive)
CCn1c(=O)c(C(=O)NCCc2ccccc2)c(O)c2ccccc21	-11.5% (inactive)
Cc1cccc(Nc2nc(NCc3ccco3)nc(N3CCOCC3)n2)c1	63.9% (active)
c1csc(-c2cnc3ccccc3n2)c1	3.7% (inactive)
Cc1nc(NC(=O)c2ccccc2)sc1-c1csc(NCc2ccco2)n1	73.6% (active)
c1ccc(-c2oc3ncnc(NCCCN4CCOCC4)c3c2-c2ccccc2)cc1	59.8% (active)
O=C(NC1CCCC1)C1C2C=CC3(CN(Cc4cccs4)C(=O)C13)O2 (stereo not given)	3.8% (inactive)
CN1/C(=C\P(=O)(N(C)C)N(C)C)C(C)(C)c2ccccc21	-1.6% (inactive)
FC(F)(F)c1ccc(N2CCN(c3ncnc4c3nnn4Cc3ccccc3)CC2)nc1	55.5% (active)
O=C(/C=N\O)NCCCNCc1ccccc1	11% (inactive)
CSc1nnc(-c2nnc(SC)n2-c2ccccc2)n1-c1ccccc1	-8.3% (inactive)
